CIT2 TOR yeast: modulators of TOR pathway CIT2-GFP in S. cerevisiae | 320,000 tested, 0.065% active | S. cerevisiae CIT2-GFP strain, flow cytometry, 3 h; 100 means same as DMSO wells | GFP response vs DMSO, % at 10 µM;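 active = GFP response relative to DMSO above a set limit, near the screen mean plus 3 SD, cut at about 150% in these data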;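 note: ratio of well median GFP fluorescence to mean of DMSO wells on the plate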
MEP2 TOR yeast: alters MEP2-GFP fluorescence in TOR pathway yeast screen; S. cerevisiae MEP2-GFP strain, flow cytometry GFP, 3 h; 100% = DMSO control level; GFP response vs DMSO, % at 10 µM; 330,000 tested, 0.51% active;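 active = GFP response versus DMSO above a set limit, roughly screen mean plus 3 SD, cut at about 180% in these data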;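 note: median GFP fluorescence of the barcode-gated MEP2-GFP cells per well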
AGP1 TOR yeast: modulators of TOR pathway AGP1-GFP in S. cerevisiae. S. cerevisiae AGP1-GFP multiplex flow cytometry, 3 h; GFP as percent of DMSO wells. GFP response vs DMSO, % at 10 µM. 320,000 tested, 0.02% active;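 active = GFP response relative to DMSO above a set limit, near screen average plus 3 SD, cut at about 150% in these data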;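 note: median GFP channel fluorescence of the gated AGP1 strain per well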
LAP4-GFP MLPCN: modulators of TOR pathway LAP4-GFP in S. cerevisiae. GFP response vs DMSO, % at 10 µM. 320,000 tested, 0.34% active. S. cerevisiae LAP4-GFP multiplex, flow cytometry GFP, 3 h; median GFP as percent of DMSO wells. AID 2023;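 active = GFP response vs DMSO above a set limit, about the screen mean plus 3 SD, cut at about 150% in these data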
RPL19A TOR yeast: alters RPL19A-GFP fluorescence in TOR pathway yeast screen. S. cerevisiae RPL19A-GFP strain, flow cytometry, 3 h; active compounds read low. percent response vs DMSO, % at 10 µM. 330,000 tested, 0.3% active;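 active = percent response vs DMSO below 50%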;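 note: median channel GFP fluorescence of the barcoded RPL19A-GFP strain; ratio of sample median GFP to plate DMSO average so 100% = DMSO; lower means less RPL19A-GFP as with rapamycin TOR inhibition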
LAP4 cherry2: yeast LAP4-GFP modulation, second cherry pick; shares compounds with LAP4-GFP MLPCN; GFP response vs DMSO, % at 10 µM; S. cerevisiae LAP4-GFP strain, flow cytometry GFP, 3 h; 590 tested, 20% active;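 active = GFP signal as percent of the solvent control above about 150%, meaning raised reporter expression, limit read from the data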;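 note: ratio of well median GFP fluorescence to plate DMSO mean so 100% = DMSO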
MEP2 cherry2: yeast MEP2-GFP modulation, second cherry pick; S. cerevisiae MEP2-GFP strain, flow cytometry GFP, 3 h; 590 tested, 10% active; shares compounds with LAP4-GFP MLPCN; GFP response vs DMSO, % at 10 µM;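 active = GFP signal above 150% of the solvent control wells, that is a rise of more than half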;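 note: median channel GFP fluorescence of all gated yeast cells per well; ratio of median GFP to plate DMSO average so 100% = DMSO level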
RPL19A GFP CP2: reconfirmed modulator of RPL19A-GFP TOR reporter in yeast; GFP response vs DMSO, % at 10 µM; 590 tested, 3% active; S. cerevisiae RPL19A-GFP strain, flow cytometry GFP, 3 h; active compounds read low; 100% means same as DMSO wells; shares compounds with LAP4-GFP MLPCN; AID 2623;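 active = under 65% GFP response relative to DMSO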;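 note: median GFP channel fluorescence per well over the all cells gate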
CIT2 GFP CP2: reconfirmed modulator of CIT2-GFP TOR reporter in yeast | 590 tested, 8% active | shares compounds with LAP4-GFP MLPCN | GFP response vs DMSO, % at 10 µM | S. cerevisiae CIT2-GFP strain, flow cytometry GFP, 3 h; DMSO control wells read 100%;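 active = GFP response vs DMSO above about 150%, limit read from the data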;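 note: median green fluorescence per well over all gated yeast cells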
AGP1 GFP CP2: reconfirmed modulator of AGP1-GFP TOR reporter in yeast | shares compounds with LAP4-GFP MLPCN | S. cerevisiae AGP1-GFP strain, flow cytometry GFP, 3 h | percent response vs DMSO, % at 10 µM | 590 tested, under 10 active | AID 2643;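 active = over 150 percent of DMSO response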;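 note: median GFP channel fluorescence over all cells without mother daughter split; sample median GFP divided by mean DMSO control so 100% equals DMSO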
s288c autofluor: compound is autofluorescent in yeast s288c cells; shares compounds with LAP4-GFP MLPCN; S. cerevisiae s288c, 520 nm autofluorescence, flow cytometry, 3 h; active compounds read high; zero means same as solvent-only cells; fluorescence change (kMESF span) at 33 µM; 610 tested, under 10 active; AID 2757;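 active = fluorescence span over the dose series, or activity score, above about 33, limit read from the data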
Yeast autofl DR: counter-screen for autofluorescence of TOR hits in yeast s288c. shares compounds with LAP4-GFP MLPCN. S. cerevisiae s288c parental, compound autofluorescence, flow cytometry, 3 h. fluorescence change (span) at 33 µM. 110 tested, under 10 active. AID 488829;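 active = fluorescence change span, or the activity score built from it, above 25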
TORC1 bypass: compounds blocking wildtype yeast growth but not TORC1 bypass cells | 120 tested, under 10 active | AID 504456 | growth rating (0-3) at 30 µM | S. cerevisiae BY4741 spot growth rating, 48-72 h; active compounds read low | shares compounds with LAP4-GFP MLPCN;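 active = growth rating at most 1 for wild type yeast while the TORC1 bypass strain still grows fully, rated 3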
* = called active by the depositor. Shown are actives, neighbours in structure and some others; about 0.92% of the full set was active somewhere.

For Cc1nn2c(NCc3ccccn3)c3c(nc2c1-c1ccccc1)CCC3 the results were CIT2 TOR yeast 70, MEP2 TOR yeast 118, AGP1 TOR yeast 72, LAP4-GFP MLPCN 152*, RPL19A TOR yeast 94 and s288c autofluor 2.7.
Screening O=C1c2ccccc2C(=O)N1OS(=O)(=O)c1ccccc1 returned CIT2 TOR yeast 96, MEP2 TOR yeast 90, AGP1 TOR yeast 80, LAP4-GFP MLPCN 223*, RPL19A TOR yeast 87, LAP4 cherry2 144, MEP2 cherry2 160*, RPL19A GFP CP2 72, CIT2 GFP CP2 112, AGP1 GFP CP2 82 and s288c autofluor 2.1.
O=C(O)C1Sc2[nH]c(=O)sc2C2c3cc(Br)ccc3OC(=O)C12 (stereo unspecified) was read as CIT2 TOR yeast 101, MEP2 TOR yeast 112, AGP1 TOR yeast 90, LAP4-GFP MLPCN 151*, RPL19A TOR yeast 99 and s288c autofluor 3.3.
C=C(CC[C@@H](O)C(C)(C)O)[C@H]1CC[C@]2(C)[C@@H]1CCC1[C@@]3(C)CCC(=O)C(C)(C)C3CC[C@]12C (stereo partly specified) was read as CIT2 TOR yeast 82, MEP2 TOR yeast 89, AGP1 TOR yeast 112, LAP4-GFP MLPCN 158*, RPL19A TOR yeast 99, LAP4 cherry2 106, MEP2 cherry2 97, RPL19A GFP CP2 96, CIT2 GFP CP2 93 and AGP1 GFP CP2 101.
`Cc1ccc(/C=C2/C(=O)ON=C2c2ccccc2)o1` gave CIT2 TOR yeast 80, MEP2 TOR yeast 106, AGP1 TOR yeast 68, LAP4-GFP MLPCN 257*, RPL19A TOR yeast 75, s288c autofluor 4.7, Yeast autofl DR 2 and TORC1 bypass 3.
For Nc1nc(Nc2cccc(F)c2)nc(Nc2cccc(F)c2)c1[N+](=O)[O-] the results were Yeast autofl DR 0 and TORC1 bypass 3.
For CC(=O)Oc1ccc(-c2cccc(C(=O)N(C)c3ccc(O)cc3)c2)cc1 the results were CIT2 TOR yeast 97, MEP2 TOR yeast 101, AGP1 TOR yeast 103, LAP4-GFP MLPCN 99 and RPL19A TOR yeast 102.
Screening Nc1nc(N)c2nc(-c3ccccc3)c(N)nc2n1 returned CIT2 TOR yeast 116, MEP2 TOR yeast 332*, AGP1 TOR yeast 44, LAP4-GFP MLPCN 115, RPL19A TOR yeast 61, LAP4 cherry2 97, MEP2 cherry2 98, RPL19A GFP CP2 98, CIT2 GFP CP2 93 and AGP1 GFP CP2 99.
Screening C=CCOc1ccccc1C(=O)/C=C1/C(=O)Nc2ccccc21 returned CIT2 TOR yeast 84, MEP2 TOR yeast 91, AGP1 TOR yeast 91, LAP4-GFP MLPCN 132, RPL19A TOR yeast 101 and s288c autofluor -0.4.
`Cc1ccc(C2=NOC(=O)/C2=C\c2ccc(C)o2)cc1` gave CIT2 TOR yeast 58, MEP2 TOR yeast 74, AGP1 TOR yeast 78, LAP4-GFP MLPCN 203*, RPL19A TOR yeast 88, s288c autofluor 4.3, Yeast autofl DR 1.8 and TORC1 bypass 3.
`CC(NC(=O)c1ccccc1F)C12CC3CC(CC(C3)C1)C2` (stereo unspecified) gave CIT2 TOR yeast 90, MEP2 TOR yeast 88, AGP1 TOR yeast 80, LAP4-GFP MLPCN 158*, RPL19A TOR yeast 94, LAP4 cherry2 107, MEP2 cherry2 97, RPL19A GFP CP2 98, CIT2 GFP CP2 94 and AGP1 GFP CP2 94.
Screening CCN=C1S/C(=C\c2ccc(N3CCOCC3)cc2C)C(=O)N1CC returned CIT2 TOR yeast 110, MEP2 TOR yeast 106, AGP1 TOR yeast 104, LAP4-GFP MLPCN 97 and RPL19A TOR yeast 109.
`Nc1ncnc2c1c(-c1ccc(Oc3ccccc3)cc1)cn2C1CCCC1` gave CIT2 TOR yeast 66, MEP2 TOR yeast 95, AGP1 TOR yeast 81, LAP4-GFP MLPCN 117 and RPL19A TOR yeast 89.
For CC(C)Cn1nc(C(=O)Nc2nnc(C3CC3)s2)c2ccccc2c1=O the results were CIT2 TOR yeast 93, MEP2 TOR yeast 109, AGP1 TOR yeast 100, LAP4-GFP MLPCN 124 and RPL19A TOR yeast 104.
Cc1ccc(S(=O)(=O)Nc2cccc(-c3ccc4nnc(C)n4n3)c2)s1 was read as CIT2 TOR yeast 103, MEP2 TOR yeast 112, AGP1 TOR yeast 95, LAP4-GFP MLPCN 93 and RPL19A TOR yeast 104.
Screening NC(=S)N/N=C/c1coc2ccc(F)cc2c1=O returned CIT2 TOR yeast 105, MEP2 TOR yeast 92, AGP1 TOR yeast 109, LAP4-GFP MLPCN 101 and RPL19A TOR yeast 98.
CCN1CCN(CC(=O)N/N=C/c2ccc(F)cc2F)CC1 was read as CIT2 TOR yeast 98, MEP2 TOR yeast 94, AGP1 TOR yeast 92, LAP4-GFP MLPCN 82 and RPL19A TOR yeast 94.
`Cc1cc(NC(=O)CSc2nnc(Nc3ccccc3C)s2)no1` gave CIT2 TOR yeast 87, MEP2 TOR yeast 82, AGP1 TOR yeast 104, LAP4-GFP MLPCN 153*, RPL19A TOR yeast 91, LAP4 cherry2 103, MEP2 cherry2 105, RPL19A GFP CP2 98, CIT2 GFP CP2 107 and AGP1 GFP CP2 100.
Cc1c(C(=O)N2CCN(C3CCS(=O)(=O)C3)CC2)oc2c(F)cccc12 (stereo unspecified) was read as CIT2 TOR yeast 105, MEP2 TOR yeast 99, AGP1 TOR yeast 104, LAP4-GFP MLPCN 104 and RPL19A TOR yeast 104.
COc1cccc(NC(=O)Cn2c3ccc(F)cc3c3nc4n(c(=O)c32)CCCS4)c1 was read as CIT2 TOR yeast 104, MEP2 TOR yeast 101, AGP1 TOR yeast 103, LAP4-GFP MLPCN 102 and RPL19A TOR yeast 103.
